Compounds without any hit were thinned out: in the full panel of roughly 79,000, 15% have a hit. Activity calls are given as the source filed them. Rule as the data show it: active = growth inhibition above about 70%; inactive = the rest.
Test: NCI Yeast Anticancer Drug Screen. Data for the bub3 strain (AID 167)
Conditions: S. cerevisiae bub3 mutant strain, at 50.0 µM, hits give high values
Outline: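 Inhibition values come from growth of compound-treated mutant yeast normalised to vehicle-treated controls.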

| Compound | growth inhibition |
| --- | --- |
| COc1ccc(C2OC3=C(Nc4ccc(Cl)cc4N3)C2=O)c(OC)c1 (stereo not given) | -42.2% (inactive) |
| Nc1nc(-c2ccccc2)ns1 | -17.8% (inactive) |
| O=C(O)CN1CCN(CC(=O)O)CCN(CC(=O)O)CCN(CC(=O)O)CC1 | 20.4% (inactive) |
| COC(=O)CCC(=O)CC(=O)C(=O)Nc1ccc(F)cc1 | -15.6% (inactive) |
| c1ccc(-c2nc(-c3ccccn3)cc3ccccc23)cc1 | 5.4% (inactive) |
| CC12CCC(C(Br)C1=O)C2(C)CBr (stereo not given) | 9% (inactive) |
| CN1CCC(OC(=O)C(O)C2CCCCC2)CC1 (stereo not given) | 19.9% (inactive) |
| CCCCCCCCCCCCOP(=O)(O)OP(=O)(O)OCC1OC(n2ccc(N)nc2=O)CC1O (stereo not given) | 22.1% (inactive) |
| COc1ccc2c(c1OC)Oc1c(OC)ccc3c1C(C2)N(C)C[C@@H]3O (stereo not given in full) | 26.1% (inactive) |
| CC(=O)c1c(-c2ccccc2)noc1C | -12.8% (inactive) |
| CCN(CC)CCCC(C)Nc1cc(C)c2nc(C)cc(C)c2c1C (stereo not given) | 3.4% (inactive) |
| CC(=O)ONc1nc(C)c(CCC2OCCO2)c(SC(=N)N)n1 | -1.7% (inactive) |
| O=C(NCC(F)(F)C(F)(F)C(F)(F)C(F)(F)C(F)(F)C(F)(F)C(F)(F)F)Oc1ccccc1 | -2.05% (inactive) |
| CC(=O)C1(C)SC(N(c2ccccc2)c2ccccc2)=NC1=O (stereo not given) | 9.05% (inactive) |
| O=c1cc(O)n2ncnc2[nH]1 | -12.6% (inactive) |
| Cc1ccc(C)c(NC(=O)C(=O)C(C2C(C)CC(=O)C2CC(=O)O)[N+](=O)[O-])c1 (stereo not given) | 6.6% (inactive) |
| COc1cc(CCC(C)=O)ccc1OC(=O)c1c(-c2c(F)cccc2Cl)noc1C | 10.3% (inactive) |
| CN(C)c1c([O-])c(=[N+](C)C)c1=O | -5.55% (inactive) |
| C[N+](C)(C)CCc1ccc2ccccc2c1 | 5.7% (inactive) |
| CCOP(=O)(OCC)c1c(C(=O)OC)cc(=O)[nH]c1-c1ccc(C)cc1 | 53.7% (inactive) |

| Compound | growth inhibition |
| --- | --- |
| CCOC(=O)CCC(C#N)C(=O)OCC (stereo not given) | 27.6% (inactive) |
| CC(C)(C)C(=O)C(C(=O)c1ccccc1)C(=O)C(C)(C)C | 9.8% (inactive) |
| FC(F)(F)c1cccc(C=NC23CC4CC(CC(C4)C2)C3)c1 | -30% (inactive) |
| CCCCCCCCCCCCCCCCCCN=C(N)N | -2.25% (inactive) |
| COc1ccc(/C(N=Nc2ccccc2)=N/N=C(N)N)cc1 | 36.9% (inactive) |
| COc1ccc(/C(=N\N=C(N)N)C(c2ccc(OC)cc2)C2OC(=O)c3ccccc32)cc1 (stereo not given) | 16% (inactive) |
| COc1ccc(NC(=O)CSc2nc(C)nc3c2sc(=S)n3-c2ccccc2)cc1 | -3.5% (inactive) |
| [O-]c1c[n+](-c2ccc3c(c2)OCO3)no1 | 7.3% (inactive) |
| CCOC(=O)C1=C(N)n2c(s/c(=C/c3ccc(N(C)C)cc3)c2=O)=C(C(=O)OCC)C1c1ccc(N(C)C)cc1 (stereo not given) | 3.4% (inactive) |
| COc1ccc(/C(Cl)=C(\C=O)c2cc(OC)c(OC)c(OC)c2)cc1OC | -3.45% (inactive) |
| COC(=O)C[C@](O)(CCCC(C)(C)O)C(=O)O[C@@H]1C(OC)=C[C@]23CCCN2CCc2cc4c(cc2[C@H]13)OCO4 | 43.3% (inactive) |
| c1ccc(-c2c(-c3cccs3)[nH]c(-c3cccs3)c2-c2ccccn2)nc1 | -6.6% (inactive) |
| CCOC(=O)/C(=C\c1cc(OC)ccc1OC)P(=O)(OCC)OCC | 7.6% (inactive) |
| CCCCCCCCCCCCN(CC(O)C(O)C(OC1OC(CO)C(O)C(O)C1O)C(O)CO)C(=O)CCCCCCCCCCC (stereo not given) | 4.3% (inactive) |
| O=C1OC(CC(=O)c2ccc(Cl)c(Cl)c2)C(Cl)=C1Cl (stereo not given) | 30% (inactive) |
| COc1ccc(C(=O)c2ccccc2)c(N)c1 | -17.9% (inactive) |
| COc1cc(CC2C(=O)OCC2C2(c3ccc4c(c3)OCO4)SCCCS2)cc(OC)c1OC (stereo not given) | 3.2% (inactive) |
| O=C(O)/C=C\C(=O)Nc1ccc(N=Nc2ccccc2)cc1 | -18.8% (inactive) |
| CN(C)/C=C/C(=O)c1ccccc1 | 6.05% (inactive) |
| O=C(O)c1nc2ccccc2c(=O)[nH]1 | -12.2% (inactive) |

Test: NCI Yeast Anticancer Drug Screen. Data for the mlh1 rad18 strain (AID 175)
Conditions: S. cerevisiae mlh1 rad18 strain growth inhibition; at 50.0 µM; hits give high values
Outline: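 Vehicle-treated cultures served as the reference for growth inhibition in a yeast strain carrying DNA damage repair alterations exposed to each compound.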

| Compound | growth inhibition |
| --- | --- |
| COc1ccc(C2OC3=C(Nc4ccc(Cl)cc4N3)C2=O)c(OC)c1 (stereo not given) | -28.8% (inactive) |
| Nc1nc(-c2ccccc2)ns1 | -2.3% (inactive) |
| O=C(O)CN1CCN(CC(=O)O)CCN(CC(=O)O)CCN(CC(=O)O)CC1 | 21.6% (inactive) |
| COC(=O)CCC(=O)CC(=O)C(=O)Nc1ccc(F)cc1 | 7.75% (inactive) |
| c1ccc(-c2nc(-c3ccccn3)cc3ccccc23)cc1 | 18.8% (inactive) |
| CC12CCC(C(Br)C1=O)C2(C)CBr (stereo not given) | -0.7% (inactive) |
| CN1CCC(OC(=O)C(O)C2CCCCC2)CC1 (stereo not given) | 41.8% (inactive) |
| CCCCCCCCCCCCOP(=O)(O)OP(=O)(O)OCC1OC(n2ccc(N)nc2=O)CC1O (stereo not given) | 18.2% (inactive) |
| COc1ccc2c(c1OC)Oc1c(OC)ccc3c1C(C2)N(C)C[C@@H]3O (stereo not given in full) | -5.5% (inactive) |
| CC(=O)c1c(-c2ccccc2)noc1C | -1.4% (inactive) |
| CCN(CC)CCCC(C)Nc1cc(C)c2nc(C)cc(C)c2c1C (stereo not given) | -18.6% (inactive) |
| CC(=O)ONc1nc(C)c(CCC2OCCO2)c(SC(=N)N)n1 | 38.2% (inactive) |
| O=C(NCC(F)(F)C(F)(F)C(F)(F)C(F)(F)C(F)(F)C(F)(F)C(F)(F)F)Oc1ccccc1 | 3.35% (inactive) |
| CC(=O)C1(C)SC(N(c2ccccc2)c2ccccc2)=NC1=O (stereo not given) | -0.6% (inactive) |
| O=c1cc(O)n2ncnc2[nH]1 | 9% (inactive) |
| Cc1ccc(C)c(NC(=O)C(=O)C(C2C(C)CC(=O)C2CC(=O)O)[N+](=O)[O-])c1 (stereo not given) | 1.7% (inactive) |
| COc1cc(CCC(C)=O)ccc1OC(=O)c1c(-c2c(F)cccc2Cl)noc1C | 3.5% (inactive) |
| CN(C)c1c([O-])c(=[N+](C)C)c1=O | -45.9% (inactive) |
| C[N+](C)(C)CCc1ccc2ccccc2c1 | 12.8% (inactive) |
| CCOP(=O)(OCC)c1c(C(=O)OC)cc(=O)[nH]c1-c1ccc(C)cc1 | 61.3% (inactive) |

| Compound | growth inhibition |
| --- | --- |
| CCOC(=O)CCC(C#N)C(=O)OCC (stereo not given) | 6% (inactive) |
| CC(C)(C)C(=O)C(C(=O)c1ccccc1)C(=O)C(C)(C)C | -30.2% (inactive) |
| FC(F)(F)c1cccc(C=NC23CC4CC(CC(C4)C2)C3)c1 | 8.75% (inactive) |
| CCCCCCCCCCCCCCCCCCN=C(N)N | 10.8% (inactive) |
| COc1ccc(/C(N=Nc2ccccc2)=N/N=C(N)N)cc1 | 8.2% (inactive) |
| COc1ccc(/C(=N\N=C(N)N)C(c2ccc(OC)cc2)C2OC(=O)c3ccccc32)cc1 (stereo not given) | -18.7% (inactive) |
| COc1ccc(NC(=O)CSc2nc(C)nc3c2sc(=S)n3-c2ccccc2)cc1 | 4.45% (inactive) |
| [O-]c1c[n+](-c2ccc3c(c2)OCO3)no1 | 13.7% (inactive) |
| CCOC(=O)C1=C(N)n2c(s/c(=C/c3ccc(N(C)C)cc3)c2=O)=C(C(=O)OCC)C1c1ccc(N(C)C)cc1 (stereo not given) | -7.3% (inactive) |
| COc1ccc(/C(Cl)=C(\C=O)c2cc(OC)c(OC)c(OC)c2)cc1OC | 13.9% (inactive) |
| COC(=O)C[C@](O)(CCCC(C)(C)O)C(=O)O[C@@H]1C(OC)=C[C@]23CCCN2CCc2cc4c(cc2[C@H]13)OCO4 | 42.5% (inactive) |
| c1ccc(-c2c(-c3cccs3)[nH]c(-c3cccs3)c2-c2ccccn2)nc1 | -57% (inactive) |
| CCOC(=O)/C(=C\c1cc(OC)ccc1OC)P(=O)(OCC)OCC | 16.8% (inactive) |
| CCCCCCCCCCCCN(CC(O)C(O)C(OC1OC(CO)C(O)C(O)C1O)C(O)CO)C(=O)CCCCCCCCCCC (stereo not given) | -50.5% (inactive) |
| O=C1OC(CC(=O)c2ccc(Cl)c(Cl)c2)C(Cl)=C1Cl (stereo not given) | 52.7% (inactive) |
| COc1ccc(C(=O)c2ccccc2)c(N)c1 | 10.4% (inactive) |
| COc1cc(CC2C(=O)OCC2C2(c3ccc4c(c3)OCO4)SCCCS2)cc(OC)c1OC (stereo not given) | 26.8% (inactive) |
| O=C(O)/C=C\C(=O)Nc1ccc(N=Nc2ccccc2)cc1 | -2.9% (inactive) |
| CN(C)/C=C/C(=O)c1ccccc1 | 8.95% (inactive) |
| O=C(O)c1nc2ccccc2c(=O)[nH]1 | -4.6% (inactive) |
